Results: PubChem BioAssay (EPA / NIEHS)
Records with an inconclusive call do not appear. Active and inactive are the calls of the source. The calls were made as follows, unless noted: active = hit-call score of the fitted dose curve at least 0.9, where 1 is the maximum; inactive = score below 0.9.

Experiments:
[1] = TOX21_PR_LUC_Followup_Antagonist_viability: Viability Assessment in the Tox21 HEK293 Progesterone Receptor (PR) Antagonism Luciferase Follow-Up Assay (AID 2283940; active = hit-call score of the fitted dose curve at least 0.9, where 1 is the maximum)
How it was run: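 Viability counter-readout: cellular ATP measured by luciferase luminescence after 16 h compound exposure at 37C of HEK293-PR-A-luc cells, which had been cultured in charcoal-stripped serum and seeded 5 h beforehand.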

[2] = CCTE_Harrill_HTTr_Viability_DMEM_6hr: (Pilot) CCTE's 6-hour Cell Viability Assessment for the High-Throughput Transcriptomics (HTTr) Platform, in MCF-7 cells cultured in DMEM + 10% fetal bovine serum, Harrill Lab (AID 2283973)
How it was run: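 Propidium iodide uptake imaged by high-content analysis after six hours of chemical treatment in an eight-concentration series. Cells: MCF-7 grown in DMEM with 10% fetal bovine serum; DMSO as baseline.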

[3] = CCTE_Harrill_HTTr_Viability_DMEM_12hr: (Pilot) CCTE's 12-hour Cell Viability Assessment for the High-Throughput Transcriptomics (HTTr) Platform, in MCF-7 cells cultured in DMEM + 10% fetal bovine serum, Harrill Lab (AID 2283974)
How it was run: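 Propidium iodide dye exclusion imaged by high-content microscopy after 12 h chemical exposure (eight concentrations) of MCF-7 cells grown in DMEM plus 10% FBS; values fitted in both directions relative to DMSO.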

[4] = CCTE_Harrill_HTTr_Viability_DMEM_24hr: (Pilot) CCTE's 24-hour Cell Viability Assessment for the High-Throughput Transcriptomics (HTTr) Platform, in MCF-7 cells cultured in DMEM + 10% fetal bovine serum, Harrill Lab (AID 2283975)
How it was run: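 Pilot study: propidium iodide dye exclusion, imaged by high content microscopy, after 24 h compound exposure (eight concentrations) in MCF-7 cultured in DMEM + 10% fetal bovine serum; DMSO served as negative control and baseline.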

[5] = CCTE_Harrill_HTTr_Viability_PRF_DMEM_6hr: (Pilot) CCTE's 6-hour Cell Viability Assessment for the High-Throughput Transcriptomics (HTTr) Platform, in MCF-7 cells cultured phenol red-free DMEM + 10% charcoal-stripped fetal bovine serum, Harrill Lab (AID 2283976)
How it was run: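 Membrane integrity by high-content imaging of propidium iodide uptake, six hours after dosing with eight concentrations. Cells: MCF-7 grown in phenol red-free DMEM plus 10% charcoal-stripped serum; DMSO serves as baseline for bidirectional fits.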

[6] = CCTE_Harrill_HTTr_Viability_PRF_DMEM_12hr: (Pilot) CCTE's 12-hour Cell Viability Assessment for the High-Throughput Transcriptomics (HTTr) Platform, in MCF-7 cells cultured in phenol red-free DMEM + 10% charcoal-stripped fetal bovine serum, Harrill Lab (AID 2283977)
How it was run: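 Membrane integrity was scored via propidium iodide dye exclusion imaging, fitted in both directions relative to DMSO. Compounds ran as eight-point dilutions for 12 hours on MCF-7 grown in phenol red-free DMEM plus 10% charcoal-stripped serum.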

[7] = CCTE_Harrill_HTTr_Viability_PRF_DMEM_24hr: (Pilot) CCTE's 24-hour Cell Viability Assessment for the High-Throughput Transcriptomics (HTTr) Platform, in MCF-7 cells cultured in phenol red-free DMEM + 10% charcoal-stripped fetal bovine serum, Harrill Lab (AID 2283980)
How it was run: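 Propidium iodide exclusion imaged at 24 h after dosing scores viability; cells were MCF-7 grown in phenol red-free DMEM plus 10% charcoal-stripped serum, tested in eight concentrations, fitted in both directions against DMSO.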

[8] = CCTE_Harrill_HTTr_Apoptosis_DMEM_6hr: (Pilot) CCTE's 6-hour Apoptosis Assessment for the High-Throughput Transcriptomics (HTTr) Platform, in MCF-7 cells cultured in DMEM + 10% fetal bovine serum, Harrill Lab (AID 2283981)
How it was run: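 MCF-7 cells grown in DMEM + 10% FBS were exposed for 6 hours to an eight-point dilution series. CellEvent Caspase 3/7 Green signal was imaged; activity fitted bidirectionally against DMSO.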

[9] = TOX21_PR_LUC_Followup_Agonist_viability: Viability Assessment in the Tox21 HEK293 Progesterone Receptor (PR) Agonism Luciferase Follow-Up Assay (AID 2283941; active = hit-call score of the fitted dose curve at least 0.9, where 1 is the maximum;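 also: loss of signal means cytotoxicity so actives lower viability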)
How it was run: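 Cytotoxicity counter-readout in the PR-A luciferase reporter line HEK293, with 16 h compound exposure at 37C after cells were cultured in charcoal-stripped serum. Cellular ATP quantified by CellTiter-Glo luminescence.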

[10] = biological target: Thyroid hormone receptor alpha (Rattus norvegicus) + Thyroid hormone receptor beta (Rattus norvegicus) (UniProt P18113+P63059); assay: TOX21_TR_LUC_GH3_Antagonist_Followup: Tox21 GH3 Thyroid Hormone Receptor Antagonism Luciferase Follow-Up Assay (AID 2283942; active = hit-call score of the fitted dose curve at least 0.9, where 1 is the maximum)
How it was run: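 In a GH3 luciferase reporter line, test chemicals spanning 92 uM to 5nM final are co-incubated 24 h with 1.0 nM T3. Activity is expressed as relative luminescence units and analysed relative to DMSO.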

[11] = TOX21_TRB_BLA_Antagonist_Followup_viability: Viability Assessment in the Tox21 Thyroid Hormone Receptor beta Antagonism Beta-lactamase (BLA) Follow-Up Assay (AID 2283961; active = hit-call score of the fitted dose curve at least 0.9, where 1 is the maximum)
How it was run: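 In the same wells as the reporter read, cell health was gauged by CellTiter-Glo ATP luminescence, with signal loss indicating reduced viability. Cells had been exposed to test compounds for 18 h.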

[12] = biological target: THRB (gene 7068) (UniProt P10828); assay: TOX21_TRB_COA_Antagonist_Followup_ratio: Tox21 Thyroid Hormone Receptor beta Antagonism through Coactivator Recruitment Follow-Up Assay, Ratio (AID 2283967; active = hit-call score of the fitted dose curve at least 0.9, where 1 is the maximum)
How it was run: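 Coactivator (SRC-2) recruitment to purified GST-TRβ ligand-binding domain is monitored by terbium-to-fluorescein energy transfer, emission ratio 520:495 nm. DMSO wells define 0% and T3 wells 100% activity.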

[13] = biological target: Retinoic acid receptor RXR-alpha (Homo sapiens) (UniProt P19793); assay: TOX21_TR_RXR_BLA_Antagonist_Followup_ratio: Tox21 Thyroid Hormone Receptor beta Retinoid X Receptor alpha (RXRa) Antagonism Beta-lactamase (BLA) Follow-Up Assay, Ratio (AID 2283972; active = hit-call score of the fitted dose curve at least 0.9, where 1 is the maximum)
How it was run: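 Compounds were tested in triplicate at 11 concentrations on RXRa-bla HEK293T cells for 16 h. Substrate cleavage ratio, normalized to DMSO, gave the endpoint.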

[14] = TOX21_TR_RXR_BLA_Antagonist_Followup_viability: Viability Assessment in the Tox21 Thyroid Hormone Receptor beta Retinoid X Receptor alpha (RXRa) Antagonism Beta-lactamase (BLA) Follow-Up Assay (AID 2283979; active = hit-call score of the fitted dose curve at least 0.9, where 1 is the maximum)
How it was run: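 RXRa-UAS-bla HEK293T cells seeded 2,500/well in phenol red-free DMEM with 2% charcoal-stripped FBS, attached 5 h, then exposed to compounds at 11 concentrations in triplicate for 16 h at 37C/5% CO2. Viability read by CellTiter-Glo ATP luminescence; bidirectional fit versus DMSO.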

[15] = biological target: THRA (gene 7067) (UniProt P10827); assay: TOX21_TRA_COA_Agonist_Followup_ratio: Tox21 Thyroid Hormone Receptor alpha Agonism through Coactivator Recruitment Follow-Up Assay, Ratio (AID 2283948)
How it was run: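 Agonist-mode biochemical TR-FRET with TRα LBD and SRC-2 coactivator peptide; activity expressed as percent of T3 response over DMSO baseline.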

[16] = biological target: THRB (gene 7068) (UniProt P10828); assay: TOX21_TRB_COA_Agonist_Followup_ratio: Tox21 Thyroid Hormone Receptor beta Agonism through Coactivator Recruitment Follow-Up Assay, Ratio (AID 2283963)
How it was run: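 Cell-free TR-FRET coactivator recruitment: GST-tagged TRβ LBD (5.0 nM) with 0.10% BSA incubated with compound, then fluorescein-SRC-2 peptide (200 nM) and Tb-anti-GST antibody (2 nM) added. 520:495 nm ratio normalized to DMSO (0%) and T3 (100%).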

[17] = biological target: Retinoic acid receptor RXR-alpha (Homo sapiens) (UniProt P19793); assay: TOX21_TR_RXR_BLA_Agonist_Followup_ratio: Tox21 Thyroid Hormone Receptor beta Retinoid X Receptor alpha (RXRa) Agonism Beta-lactamase (BLA) Follow-Up Assay, Ratio (AID 2283968; active = hit-call score of the fitted dose curve at least 0.9, where 1 is the maximum)
How it was run: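 Agonist mode: compounds given to RXRa-bla HEK293T cells at 11 concentrations, triplicate, 16 h at 37C/5% CO2. Readout is the 460:530 nm blue/green ratio after 2 h substrate loading at room temperature; DMSO baseline, 9-cis retinoic acid control.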

[18] = TOX21_TR_RXR_BLA_Agonist_Followup_viability: Viability Assessment in the Tox21 Thyroid Hormone Receptor beta Retinoid X Receptor alpha (RXRa) Agonism Beta-lactamase (BLA) Follow-Up Assay (AID 2283970; active = hit-call score of the fitted dose curve at least 0.9, where 1 is the maximum)
How it was run: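 CellTiter-Glo ATP luciferase read-out of cell viability, multiplexed with the beta-lactamase reporter run. RXRa-bla HEK293T cells in charcoal-stripped serum medium were exposed 16 h at 37C; data fitted both directions relative to DMSO.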

[19] = biological target: THRA (gene 7067) (UniProt P10827); assay: TOX21_TRA_COA_Antagonist_Followup_ratio: Tox21 Thyroid Hormone Receptor alpha Antagonism through Coactivator Recruitment Follow-Up Assay, Ratio (AID 2283953; active = hit-call score of the fitted dose curve at least 0.9, where 1 is the maximum)
How it was run: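 GST-TRα LBD 2.5 nM, BSA 0.10%, + cpd; then FITC-SRC-2 peptide 200 nM + Tb-anti-GST Ab 2 nM. TR-FRET ratio 520/495 nm. Norm: DMSO = 0%, T3 = 100%.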

[20] = biological target: THRB (gene 7068) (UniProt P10828); assay: TOX21_TRB_BLA_Antagonist_Followup_ratio: Tox21 Thyroid Hormone Receptor beta Antagonism Beta-lactamase (BLA) Follow-Up Assay, Ratio (AID 2283958; active = hit-call score of the fitted dose curve at least 0.9, where 1 is the maximum)
How it was run: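 Beta-lactamase reporter ratio (460/530 nm, CCF4-AM substrate, 2 h room temperature) was read in TRb-bla HEK293T cells after 18 h compound treatment (11 concentrations, triplicate) at 37C in 2% charcoal-stripped FBS medium. Loss of signal fitted against DMSO.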

Chain of Retinoic acid receptor RXR-alpha (Homo sapiens) (P19793 whole entry, looked up): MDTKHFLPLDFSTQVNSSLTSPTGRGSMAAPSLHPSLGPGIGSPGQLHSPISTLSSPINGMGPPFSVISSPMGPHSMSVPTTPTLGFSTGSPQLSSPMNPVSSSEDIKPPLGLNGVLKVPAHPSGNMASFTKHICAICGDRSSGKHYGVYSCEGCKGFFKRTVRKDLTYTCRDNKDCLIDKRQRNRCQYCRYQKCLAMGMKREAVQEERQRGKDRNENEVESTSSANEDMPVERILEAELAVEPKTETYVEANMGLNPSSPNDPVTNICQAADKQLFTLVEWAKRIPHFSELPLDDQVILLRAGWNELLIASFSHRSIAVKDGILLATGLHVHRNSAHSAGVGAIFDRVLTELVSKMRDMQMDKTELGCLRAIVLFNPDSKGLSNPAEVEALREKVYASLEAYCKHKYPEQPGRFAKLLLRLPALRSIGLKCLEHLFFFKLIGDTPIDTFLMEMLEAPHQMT
Chain of THRB (gene 7068) (P10828 whole entry, looked up, the tested form may be a part): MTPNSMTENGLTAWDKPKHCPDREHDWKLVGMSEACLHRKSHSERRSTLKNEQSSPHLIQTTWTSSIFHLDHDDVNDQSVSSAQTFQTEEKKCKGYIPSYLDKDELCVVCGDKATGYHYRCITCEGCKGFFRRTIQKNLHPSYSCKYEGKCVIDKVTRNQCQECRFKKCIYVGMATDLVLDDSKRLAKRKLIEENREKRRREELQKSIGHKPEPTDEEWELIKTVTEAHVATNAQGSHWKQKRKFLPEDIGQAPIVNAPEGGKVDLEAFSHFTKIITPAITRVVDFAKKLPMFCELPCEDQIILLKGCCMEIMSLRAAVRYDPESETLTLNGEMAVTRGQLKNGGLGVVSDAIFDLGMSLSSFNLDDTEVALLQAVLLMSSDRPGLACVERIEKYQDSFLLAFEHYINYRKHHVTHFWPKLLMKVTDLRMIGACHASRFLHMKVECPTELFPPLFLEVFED
Chain of THRA (gene 7067) (P10827 whole entry, looked up, the tested form may be a part): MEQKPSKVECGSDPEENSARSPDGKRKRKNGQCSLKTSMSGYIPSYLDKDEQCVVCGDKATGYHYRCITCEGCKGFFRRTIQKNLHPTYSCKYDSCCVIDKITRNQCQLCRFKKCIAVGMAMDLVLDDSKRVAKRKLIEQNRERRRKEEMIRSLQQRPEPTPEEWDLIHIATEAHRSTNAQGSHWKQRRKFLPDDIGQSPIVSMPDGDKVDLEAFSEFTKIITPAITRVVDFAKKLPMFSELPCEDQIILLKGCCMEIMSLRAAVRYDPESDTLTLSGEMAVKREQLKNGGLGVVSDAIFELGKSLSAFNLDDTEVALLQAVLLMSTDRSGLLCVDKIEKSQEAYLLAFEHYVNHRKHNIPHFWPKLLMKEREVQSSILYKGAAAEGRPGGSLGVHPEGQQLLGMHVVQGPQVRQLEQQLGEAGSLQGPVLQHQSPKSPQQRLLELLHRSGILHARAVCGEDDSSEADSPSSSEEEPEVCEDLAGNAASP

## CC(C)(c1ccc(O)cc1)c1ccc(O)cc1
[1]
  outcome: inactive
[2]
  outcome: inactive
[3]
  outcome: inactive
[4]
  outcome: inactive
[5]
  outcome: inactive
[6]
  outcome: inactive
[7]
  outcome: inactive
[8]
  outcome: inactive

## C[C@]12CC[C@@H]3c4ccc(O)cc4C[C@@H](CCCCCCCCCS(=O)CCCC(F)(F)C(F)(F)F)[C@H]3[C@@H]1CC[C@@H]2O (stereo partly drawn)
[1]
  outcome: inactive
[9]
  outcome: inactive
[10]
  outcome: inactive
[11]
  outcome: inactive
[12]
  outcome: inactive
[13]
  outcome: inactive
[2]
  outcome: inactive
[3]
  outcome: inactive
[4]
  outcome: inactive
[5]
  outcome: inactive
[6]
  outcome: inactive
[14]
  outcome: inactive
[7]
  outcome: inactive
[8]
  outcome: inactive

## CCCN(CCC)C(=O)SCC
[15]
  outcome: inactive
[16]
  outcome: inactive
[17]
  outcome: inactive

## O=C(c1ccc(O)cc1O)c1ccc(O)cc1O
[1]
  outcome: inactive
[9]
  outcome: inactive

## S=C([S-])NCCNC(=S)[S-].[Mn+2]
[2]
  outcome: inactive
[3]
  outcome: inactive
[4]
  outcome: inactive
[5]
  outcome: inactive
[6]
  outcome: inactive
[7]
  outcome: inactive
[8]
  outcome: inactive

## COC(=O)c1ccc(I)cc1S(=O)(=O)NC(=O)Nc1nc(C)nc(OC)n1
[15]
  outcome: inactive
[16]
  outcome: inactive
[17]
  outcome: inactive
[18]
  outcome: inactive

## C=CCOC(Cn1ccnc1)c1ccc(Cl)cc1Cl (stereo not drawn)
[2]
  outcome: inactive
[3]
  outcome: inactive
[4]
  outcome: inactive
[5]
  outcome: inactive
[6]
  outcome: inactive
[7]
  outcome: inactive
[8]
  outcome: inactive

## CCNc1nc(N)nc(Cl)n1
[15]
  outcome: inactive
[16]
  outcome: inactive
[17]
  outcome: inactive
[18]
  outcome: inactive

## Cc1nn(C)c(Oc2ccccc2)c1C=NOCc1ccc(C(=O)OC(C)(C)C)cc1
[2]
  outcome: inactive
[3]
  outcome: inactive
[4]
  outcome: inactive
[5]
  outcome: inactive
[6]
  outcome: inactive
[7]
  outcome: inactive
[8]
  outcome: inactive

## C[C@]12C[C@H](O)[C@H]3[C@@H](CCC4=CC(=O)CC[C@@]43C)[C@@H]1CC[C@@H]2C(=O)CO
[9]
  outcome: inactive
[19]
  outcome: inactive
[20]
  outcome: inactive
[11]
  outcome: inactive
[14]
  outcome: inactive

## CC(=O)[C@H]1CC[C@H]2[C@@H]3CCC4=CC(=O)CC[C@]4(C)[C@H]3CC[C@]12C
[10]
  outcome: inactive
[19]
  outcome: inactive
[20]
  outcome: inactive
[11]
  outcome: inactive
[12]
  outcome: inactive
[14]
  outcome: inactive

## N[C@@H](Cc1cc(I)c(Oc2ccc(O)c(I)c2)c(I)c1)C(=O)O
[2]
  outcome: inactive
[3]
  outcome: inactive
[4]
  outcome: inactive
[5]
  outcome: inactive
[6]
  outcome: inactive
[7]
  outcome: inactive
[8]
  outcome: inactive

## CC(C)CCCCCCc1ccc(O)cc1
[1]
  outcome: inactive
[9]
  outcome: inactive
[2]
  outcome: inactive
[3]
  AC50: 55.5 µM (active)
[4]
  AC50: 69.4 µM (active)
[5]
  AC50: 55.7 µM (active)
[6]
  AC50: 69.2 µM (active)
[7]
  AC50: 64.3 µM (active)
[8]
  outcome: inactive
